Reference: PubChem BioAssay (Tox21)
Records with an inconclusive call do not appear. A call without a number means that no potency is given here. The source made the active and inactive calls. The call rests on the fitted dose curve; in most records, active means well fitted inhibition curve with a large enough effect in the signal ratio in the repeat runs, with a control signal flat; inconclusive means weak or mixed curves, or effect the other way; inactive means flat fitted curve, though single readings scatter; the % refers to the signal ratio.

Biological target: D(2) dopamine receptor (Homo sapiens) (UniProt P14416)
Assay: Dopamine D2 receptor (DRD2) small molecule antagonists, cell-based qHTS assay (AID 1963595)
Details: HEK293-DRD2 cAMP HTRF antagonist mode; series mostly up to 92.4 µM
Description: National Center for Advancing Translational Sciences [NCATS]
Division of Preclinical Innovation [DPI]
U.S. Environmental Protection Agency [EPA]
National Institutes of Environmental Health Sciences [NIEHS]
National Toxicology Program [NTP]
U.S. Food and Drug Administration [FDA]
DRD2 is the D2 subtype of the dopamine receptor, which is coupled to Gi subtype of G protein-coupled receptor. This G protein-coupled receptor inhibits adenylyl cyclase activity. The DRD2-HEK293 cell line stably expressing D2 dopamine receptor can be used for screening agonists and antagonists of interactions between D2 and its ligands. The Hek293-DRD2 cAMP assay is based on HTRF technology. It measures changes of cAMP accumulation in response to Gi coupled GPCR activation or inhibition.
Tox21 Assay Protocol Summary:
DRD2-Hek293 cells were dispensed at 600 cells/3uL/well in 1536-well white plates using a Multidrop Dispenser. After the assay plates were incubated at a 37 C/5% CO2 incubator for 24 h, 1 uL of Ro20-1724 at final concentration of 0.1 mM was transferred to the assay plate by a Flying Reagent Dispenser. Following Ro20-1724 addition, 23 nL of compound dissolved in DMSO, positive controls or DMSO only was added to the assay plates via Wako pintool station. The assay plates were incubated at room temperature for 10 min. Next, 1 uL of mixture of NKH477 (final concentration at 200 nM) and quinpirole (final concentration at 12 nM) was added into the plates. After the assay plates were incubated at room temperature for an additional 30 min, 2.5 ul/well of cAMP-d2 and 2.5 ul/well of anti-cAMP-cryptate were added respectively into the assay plates using a Flying Reagent Dispenser. The plates were incubated at room temperature for 1 h. The fluorescence intensity in the plates was measured at 340 nm excitation and 665 & 620 nm emission by an Envision plate reader.

D(2) dopamine receptor (Homo sapiens), sequence (P14416 whole entry, looked up): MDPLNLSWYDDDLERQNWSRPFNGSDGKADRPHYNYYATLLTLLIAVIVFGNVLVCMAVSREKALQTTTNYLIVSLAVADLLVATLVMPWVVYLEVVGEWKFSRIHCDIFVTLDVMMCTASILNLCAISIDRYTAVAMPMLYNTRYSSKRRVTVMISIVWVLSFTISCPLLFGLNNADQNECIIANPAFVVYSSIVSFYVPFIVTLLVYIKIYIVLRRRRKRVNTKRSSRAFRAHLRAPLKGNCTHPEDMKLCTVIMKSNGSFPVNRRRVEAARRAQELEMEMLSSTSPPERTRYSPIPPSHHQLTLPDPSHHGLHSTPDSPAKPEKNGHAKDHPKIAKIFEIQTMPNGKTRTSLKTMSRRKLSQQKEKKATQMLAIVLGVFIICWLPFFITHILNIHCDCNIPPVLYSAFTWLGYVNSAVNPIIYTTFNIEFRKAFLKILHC

SMILES | Potency
CNc1cnn(-c2cccc(C(F)(F)F)c2)c(=O)c1Cl | inactive
CCCCCCCCC(=O)NCc1ccc(O)c(OC)c1 | inactive
ClC(Cl)(Cl)C(Cl)(Cl)Cl | inactive
C=CCSSCC=C | inactive
CCC[N+]1(C)CCCCC1 | inactive
CC(C)Nc1nc(Cl)nc(NC(C)C)n1 | inactive
COC(=O)C(Cl)C(=O)OC | inactive
CCCCn1cc[n+](C)c1 | inactive
C=CC(=O)OCCCCCC(C)C | inactive
O=S(=O)(c1ccc(O)cc1)c1ccc(O)cc1 | inactive
C[C@]12C=CC3=C4CCC(=O)C=C4CC[C@H]3[C@@H]1CC[C@@H]2O | inactive
Nc1ccc(-c2ccc(N)c(Cl)c2)cc1Cl | inactive
CCCN(CCC)N=O | inactive
CCC(C)c1cc([N+](=O)[O-])cc([N+](=O)[O-])c1O (stereo not given) | inactive
C1CN2CCN1CC2 | inactive
O=S(=O)(O)OOS(=O)(=O)O | inactive
OC(O)C(Cl)(Cl)Cl | inactive
COP(=S)(OC)Oc1ccc([N+](=O)[O-])cc1 | inactive
Clc1cccc(Cl)c1 | inactive
CCN(N=O)C(N)=O | inactive

SMILES | Potency
O=C(Cl)OCCOCCOC(=O)Cl | inactive
Nc1ccccc1C(=O)OCC(O)CO (stereo not given) | inactive
O=S(=O)(c1ccc(Cl)cc1)c1cc(Cl)c(Cl)cc1Cl | inactive
O=c1[nH]c(=O)n(Cl)c(=O)n1Cl | inactive
C/C=C/CC#N | inactive
CCC1(c2ccccc2)CCC(=O)NC1=O (stereo not given) | inactive
Cc1cccc([N+](=O)[O-])c1 | inactive
COP(=O)(CCC(=O)NCO)OC | inactive
O=C/C=C/c1ccccc1 | inactive
CC(C)(N)Cc1ccccc1Cl | inactive
O=[N+]([O-])c1cccc(O)c1 | inactive
CCCCCCCCCCCCn1cc[n+](C)c1 | inactive
C=CCO | inactive
O=[N+]([O-])c1ccc(Cl)c(Cl)c1 | inactive
CCC(=O)O[C@H]1CC[C@H]2[C@@H]3CCC4=CC(=O)CC[C@]4(C)[C@H]3CC[C@]12C | inactive
C=CC(=O)OCC(C)C | inactive
C/C(=N\NC(=O)Nc1cc(F)cc(F)c1)c1ncccc1C(=O)O | inactive
COC(=O)Nc1cccc(OC(=O)Nc2cccc(C)c2)c1 | inactive
Clc1ccc(C(c2ccc(Cl)cc2)C(Cl)(Cl)Cl)cc1 | inactive
N#CC(Cl)Cl | inactive
